Experiment [1] in a line: NFkB reporter suppression in cystic fibrosis bronchial cells – cell-based, uHTS hits, panel, cytotoxicity readout, dose response (AID 624344). Conditions: CF bronchial epithelial cells, PAF-induced NFkB reporter inhibition, with PAF, run 1; at 79 µM (top of the series) unless noted.
Experiment in experiment [2]: as above
Conditions: CF bronchial epithelial cells, PAF-induced NFkB reporter inhibition, with PAF, run 2; at 79 µM (top of the series) unless noted.

The test system of the next experiment is Cytotoxicity. The description is as above. Particulars: CF bronchial epithelial cells; run 1, at 19.8 µM (top of the series).

On to `CC(=O)Nc1ccc(-c2ccnc3c2CC(C(=O)NCc2ccco2)O3)cc1` (stereo not given), for which the inhibition (usually the drop in the measured response relative to a control, in per cent) came to 70% in experiment [1] and 78% in experiment [2].

For `CC(C)(C)c1nc(NC(=O)Nc2ccccc2)sc1Br`, the inhibition in experiment [1] came to 107%; in experiment [2], 103%.

Regarding `CS(=O)(=O)c1ncc(Cl)c(C(=O)Nc2ccc(OC(F)F)cc2)n1`, the inhibition in experiment [1] is 91.4%; in experiment [2], 90.1%.

On to `COc1cc(O)cc2cc3c(c(O)c12)C(=O)CC(C)(O)O3` (stereo not given), for which the results for the inhibition in experiment [1] and in experiment [2] were 99.9% and 108%, respectively.

For `O=S1(=O)CC=C(CSC(=S)NC2CCS(=O)(=O)C2)C1` (stereo not given), the inhibition in experiment [1] was 100%; in experiment [2] it was 110%.

As for `O=C(COc1ccc(Cl)cc1)Nc1ncc([N+](=O)[O-])s1`, the inhibition in experiment [1] stood at 115%; in experiment [2], 83.3%.

`S=c1[nH]nc(-c2ccncc2)n1/N=C/C(Cl)=C\c1ccccc1`: the results for the inhibition in experiment [1] and in experiment [2] were 101% and 109%, respectively.

Take `COc1ccccc1[C@]1(C)ON(c2ccccc2C(F)(F)F)C1=O`: the inhibition in experiment [1] was determined as 105%; in experiment [2] it was 109%.

Turning to `COc1ccc(C2=Nn3c(nnc3-c3ccncc3)SC2)cc1`, the values for the inhibition in experiment [1] and in experiment [2] were 81.7% and 76.5%, respectively.

For `Cc1cccc(CS(=O)(=O)c2ncc(Cl)c(C(=O)NCc3ccccc3)n2)c1`, the inhibition in experiment [1] came out at 92.1%; in experiment [2] it was 88.2%.

Take `Cc1ccc(NC(=O)/C=C/c2ccco2)nc1`: the figures for the inhibition in experiment [1] and in experiment [2] were 95.8% and 99.8%, respectively.

Consider `CC1(C)CC(=O)C=C(NC2=CC3OC(c4ccccc4)OCC3OC2=O)C1` (stereo not given), for which the inhibition in experiment [1] came out at 103%; in experiment [2] it was 114%.

Consider `Nc1cc2c(cc1Br)-c1ccccc1C2=NO`, for which the inhibition worked out at 93.5% in experiment [1] and 106% in experiment [2].

For `Cc1ccnc(NC(=O)CCCOc2cc(=O)n(C)c3ccccc23)c1`, the inhibition in experiment [1] came to 105%; in experiment [2], 112%.

Regarding `COc1cccc(-c2ccc3ncnc(NCc4cccc(C)c4)c3c2)c1`, the inhibition was determined as 118% in experiment [1] and 104% in experiment [2].

On to `O=C(Oc1ccc(F)cc1C(=O)/C=C/c1cccs1)c1cccc([N+](=O)[O-])c1`, for which the inhibition in experiment [1] was 49.3%; in experiment [2], 40.3%.

Take `C[C@H](O)[C@@H]1CN2CCc3c([nH]c4ccc(-c5ccc6c(c5)OCO6)cc34)[C@@H]2C[C@@H]1N(C)C(=O)Nc1ccc(F)cc1`: the results for the inhibition in experiment [1] and in experiment [2] were 99.8% and 107%, respectively.

Turning to `COc1ccc(COc2cc(-c3cccc(OC)c3)nc3ccc(NC(=O)c4cccnc4)cc23)cc1`, the results for the inhibition in experiment [1] and in experiment [2] were 98.7% and 95.2%, respectively.

For the molecule `Cc1ccc(Cl)cc1-c1cc(C(=O)NCc2cc(C(F)(F)F)cc(C(F)(F)F)c2)[nH]n1`, the figures for the inhibition in experiment [1] and in experiment [2] were 84.9% and 96.5%, respectively.

On to `COc1ccc(/C=N/Nc2nc(-c3cccnc3)nc3ccccc23)cc1OC`, for which the inhibition in experiment [1] is 108%; in experiment [2], 96.6%.

As to `CCCCCCc1cc2cc(S(=O)(=O)c3ccc(F)cc3)c(=O)oc2cc1O`, the inhibition in experiment [1] was determined as 103%; in experiment [2], 87.3%.

Consider `CN(c1cccc(Cl)c1)S(=O)(=O)c1cccc(C(=O)Nc2nc3ccccc3[nH]2)c1`, for which the inhibition in experiment [1] turned out to be 102%; in experiment [2], 99.5%.

For the molecule `COc1ccc(C2=Nn3c(nnc3-c3ccccc3OC)SC2)cc1OC1CCOC1` (stereo not given), the inhibition in experiment [1] and in experiment [2] was 92.2% in each case.

With `Cc1cccc(C(=O)N2[C@@H](C(C)C)COc3cc(Br)ccc3S2(=O)=O)c1`, the figures for the inhibition in experiment [1] and in experiment [2] were 102% and 93.6%, respectively.

Consider `Cc1cc(C)c(C#N)c(SCC(=O)c2ccc(Cl)cc2Cl)n1`, for which the values for the inhibition in experiment [1] and in experiment [2] were 111% and 101%, respectively.

For the molecule `CC1CCCCN1c1ncnc(N)c1[N+](=O)[O-]` (stereo not given), the inhibition in experiment [1] amounted to 113%; in experiment [2], 103%.

In the case of `Cc1nc(N)c(C#N)c(-c2cccnc2)c1-c1ccccc1`, the values for the inhibition in experiment [1] and in experiment [2] were 93.9% and 80%, respectively.

For `CCc1ccccc1NC(=O)CN(C)C(=O)Cn1ncc(Cl)c(Cl)c1=O`, the inhibition in experiment [1] came to 102%; in experiment [2], 101%.

As for `CC(C)c1nc(Cl)c(C#N)c2c1CCCC2`, the results for the inhibition in experiment [1] and in experiment [2] were 96.5% and 112%, respectively.

Turning to `COc1cc(C(=O)Nc2nnc(-c3sccc3C)s2)cc(OC)c1OC`, the inhibition in experiment [1] stood at 47.9%; in experiment [2], 89.3%.

`Cc1cc(C)c(O)c(CN(C)Cc2cc(Cl)cc(Cl)c2O)c1`: the inhibition in experiment [1] was found to be 109%; in experiment [2], 101%; with Cytotoxicity, 12%.

`COc1ccc2[nH]c3c(c2c1)CCN1C(=O)C(CC(=O)NCCC2=CCCCC2)C[C@H](C(=O)N2CCCCC2)[C@@]31CCc1ccccc1` (stereo not given in full): the inhibition in experiment [1] was 104%; in experiment [2], 40.2% [at 39.5 µM].

On to `CC(=O)c1c(O)cc(O)c(C(C)=O)c1O`, for which the inhibition in experiment [1] amounted to 110%; in experiment [2], 101%.

In the case of `COc1cc(CN(C)c2ccc(S(=O)(=O)N3CCCC3)cn2)ccc1OC(F)F`, the inhibition is 82.4% in experiment [1] and 98.6% in experiment [2].

For the molecule `CC(=O)c1c(C)n(-c2ccccc2)c2ccc(O)cc12`, the inhibition in experiment [1] amounted to 90.8%; in experiment [2] it was 91.5%.

In the case of `Cc1ccnc(NC(=O)Cc2ccc(-c3ccccc3)cc2)c1`, the inhibition in experiment [1] amounted to 111%; in experiment [2], 105%.

Regarding `Cc1ccc(S(=O)(=O)CC(CN2CCCCC2)N2CCCCC2)cc1` (stereo not given), the inhibition in experiment [1] was 102%; in experiment [2], 109%.

As to `COc1ccccc1-c1cc(NC=O)c2ncc(-c3ccc(F)cc3)n2c1`, the inhibition worked out at 97.7% [at 39.5 µM] in experiment [1] and 75.8% [at 39.5 µM] in experiment [2].

For the molecule `CCc1cc(-c2[nH]ncc2-c2ccc(OC)cc2)c(O)cc1O`, the inhibition was 115% in experiment [1] and 104% in experiment [2].

On to `CC1CCN(Cc2c(C(=O)N/N=C/c3ccc(C(C)(C)C)cc3)nnn2-c2nonc2N)CC1`, for which the inhibition in experiment [1] stood at 98.1%; in experiment [2] it was 108%.

`COc1cc2oc(=O)cc(-c3ccc(-c4ccc(N(C)C)cc4)cc3)c2c(OC)c1OC`: the inhibition in experiment [1] came to 54.9%; in experiment [2], 69.4%.

For the molecule `Cc1ccc(CCC(=O)Nc2ncc(Cc3cccc(Cl)c3Cl)s2)o1`, the inhibition in experiment [1] came to 101%; in experiment [2] it was 112%.

(Values after PubChem BioAssay.)
